SW480 rereplic: A quantitative high throughput screen for small molecules that induce DNA re-replication in SW480 colon adenocarcinoma cells | SW480 DNA re-replication, Hoechst DNA content imaging, 48 h | Potency, µM (doses to about 46.1 µM), without a hit: at the top dose re-replication activation, actives largely listed as activators | AID 624297, 2012 | 1.8% of 340,000 active; further: % of control where 0% means no effect; nearly all actives have a fitted effect of over 55% in size
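Image-based read-out: total Hoechst fluorescence of nuclei (405 nm excitation, 500-530 nm emission), with hits raising the fraction of high-intensity nuclei. SW480 colon cells incubated 48 hr with compounds at 37 C.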
KB-V1 cytotox: qHTS assay for MDR1-selective chemotherapeutics: Primary screen using the drug-selected MDR subline cells KB-V1 | KB-V1 MDR cells viability, CellTiter-Glo, 72 h | Potency, µM (series often up to 46.1 µM), actives largely listed as cytotoxic | 3.4% of 400,000 active; further: on the % scale 0 is the no-effect control and ±100 the full control effect; nearly all actives have a fitted effect of over 60% in size
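Luminescent ATP read-out (CellTiter-Glo, 10 min) measures survival of drug-selected KB-V1 MDR cells after 72 h, 37 degrees C compound exposure. Medium: phenol-red-free DMEM, 10% FBS. Values from fitted concentration-response curves.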
MCF10A rerep: A quantitative high throughput screen for small molecules that induce DNA re-replication in MCF 10a normal breast cells; MCF 10A DNA re-replication, Hoechst nuclear intensity, 48 h; Potency, µM (series often up to 46.1 µM), without a hit: at the top dose activity, positive = re-replication, hits mostly activators; 2.9% of 350,000 active; further: % of control where 0% means no effect; nearly all actives have a fitted effect of over 50% in size
HT1080 IDH1KD tx: qHTS for induction of synthetic lethality in tumor cells producing 2HG: qHTS for the HT-1080-IDH1KD cell line; 2% of 360,000 active; Potency, µM (top dose mostly 46.1 µM), inactives show at the highest dose activity, negative = toxicity, hits mostly cytotoxic; HT-1080 IDH1 knockdown viability, ATP luminescence, 48 h;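 further: 0% = DMSO wells and -100% = cell-free medium wells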
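Viability of IDH1-knockdown HT-1080 fibrosarcoma cells was assessed by CellTiter-Glo after 48 h at 37 °C with titrated compound; concentration-effect curves were classified by fit quality and response size.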
KB-3-1 cytotox: qHTS assay for MDR1-selective chemotherapeutics: Primary screen using the parental adenocarcinoma cell KB-3-1. KB-3-1 viability, CellTiter-Glo ATP luminescence, 72 h. Potency, µM (top dose mostly 46.1 µM), most hits filed as cytotoxic. 1.4% of 400,000 active. AID 1347075, 2019; further: on the % scale 0 is the no-effect control and ±100 the full control effect; nearly all actives have a fitted effect of over 60% in size
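Parental KB-3-1 viability, qHTS format: 72 h compound exposure, 37 °C; CellTiter-Glo; media-only wells and DMSO plates as controls; concentration-effect fits on corrected data.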
HT1080-NT tox: qHTS for induction of synthetic lethality in tumor cells producing 2HG: qHTS for the HT-1080-NT fibrosarcoma cell line; HT-1080-NT fibrosarcoma viability, CellTiter-Glo ATP luminescence, 48 h; Potency, µM (titrated, usually from 46.1 µM), without a hit: at the highest dose activity, negative = less viability, hits mostly cytotoxic; 1.6% of 360,000 active; AID 686970, 2013;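 further: NT is the 2HG producing partner of a matched IDH1 knockdown line; 0% = DMSO-treated cells and -100% = media-only wells without cells; nearly all actives have a fitted effect of over 55% in size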
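Luminescent CellTiter-Glo readout after 48 hours of compound exposure at 37 degrees C defined viability of HT-1080-NT cells. Activity was normalized to DMSO wells and cell-free media wells; concentration-response curves were fitted and assigned curve classes.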
* hit, by the source's call; i = inactive; ? = inconclusive; nt = not tested or not shown; ! = a repeat was not active; [ ] = remark or other dose. The list is not random: actives were taken first. Their share in the collection is about 7.9%. The call rests on the fitted dose curve; in most records, active means well fitted curve in the direction sought with a large enough effect; inconclusive means small, poorly fitted or top-dose-only effect, or another doubt; inactive means no such curve, though single readings can be large; an effect the other way counts as inactive or inconclusive. Potency means the concentration at half of the fitted maximal effect.

SMILES	SW480 rereplic	KB-V1 cytotox	MCF10A rerep	HT1080 IDH1KD tx	KB-3-1 cytotox	HT1080-NT tox
CC(=O)c1cccc(NC(=S)NC(=O)c2ccc(C)cc2)c1	-1.9%	?	-7.1%	-3.3%	i	-0.2%
CCc1cc2c(=O)n(CC(C)C)cnc2s1	234.2%	?	-8.6%	1.2%	i	2.9%
Cc1ccc2oc(-c3cccc(NC(=O)c4cccc5c(Cl)cccc45)c3)nc2c1	nt	?	nt	nt	i	nt
CCCn1c(=N)n(CC(O)COc2cccc(C)c2)c2ccccc21 (centres undefined)	11.1%	14.6µM*	2.6%	?	?	-17.9%
O=C(Nc1cc(Cl)cc(Cl)c1)N1CCCN(Cc2ccccc2)CC1	2.9%[9.22 µM]	?	-1.7%	?	i	20.6µM*
Cc1cc(C)cc(NC(=O)CN2CCCN(S(=O)(=O)c3ccc(Br)s3)CC2)c1	2.1%	2.91µM*	11.6%	?	?	-11.3%
CSc1ccccc1NC(=O)c1cc(-c2cccnc2)nc2ccc(Br)cc12	2.6%	?	16.4µM*	1.6%	?	-4.2%
Cc1cccc(N2C(=O)CCSC23C(=O)N(Cc2ccc(F)cc2)c2ccccc23)c1 (centres undefined)	nt	i	nt	nt	i	nt
CC1Cc2ccccc2N1C(=O)c1cc2sccc2n1Cc1ccc(F)cc1 (centres undefined)	?	20.6µM*	?	-9.9%	?	-5.1%
Cc1ccc(Cl)cc1N1CCN(S(=O)(=O)c2ccc3c(c2)NC(=O)C(C)C(=O)N3)CC1 (centres undefined)	9.2%	i	18.4µM*	-27.6%	i	?
COc1ccc(OC)c2sc(NC(=O)CCSc3ccccc3)nc12	-11.4%	i	22.3%	-21.4%	i	-15.9%
COc1cc(NC(=O)c2ccccc2-c2ccccc2)cc(OC)c1	-241.7%	11.6µM*	-2.1%	2.3%	i	5.3%
OCCn1c(CSc2nnc(-c3ccco3)n2-c2ccccc2)nc2ccc(Cl)cc21	-1.2%	i	3.3%	-1.1%	i	-19.2%
Brc1ccc(CSc2nnc(-c3ccccn3)n2Cc2ccco2)cc1	?	7.31µM*	?	11.2µM*	i	?
Cc1ccc(CCNC(=O)c2cc3sccc3n2Cc2ccc(C)cc2)cc1	nt	i	nt	nt	i	nt
c1ccc(CNc2ncnc3sc4c(c23)CCCC4)nc1	-0.8%	8.2µM*	5.8%	-3.9%	i	-4.5%
Cc1cccc(CNc2ncnc3ccc(-c4ccoc4)cc23)c1	8.3%	i	2.59µM*	nt	i	nt
COc1ccccc1CNS(=O)(=O)c1ccc(-c2cc(C)no2)cc1	-4.1%	?	?	2.06µM*	1.3µM*	4.11µM*
CCCCNc1c(-c2cccc(-c3ccc(OC)cc3)c2)nc2cc(C)ccn12	?	?	23.1µM*	?	?	?
COc1ccc(C(=O)N2c3ccccc3C(=O)OC2c2ccc3c(c2)OCO3)cc1 (centres undefined)	4.9%	i	3.8%	-3.1%	i	-0.9%
O=C(NC1CC2CCC(C1)N2Cc1ccccc1)c1ccccc1Br (centres undefined)	5.7%	i	10.1%	0.5%	i	3.0%
COc1ccc(-c2ccc(C(=O)NCc3ccc(F)c(F)c3)c3occc23)c(C)c1	nt	i	nt	?	i	?
Cc1ccc(NC(=S)N(CCN(C)C)Cc2cc3cc(C)ccc3[nH]c2=O)cc1	-4.4%	23.1µM*	8.2%	-17.1%	i	-10.3%
O=C(NCCCN1CCN(c2ccc(F)cc2)CC1)c1cc2c(s1)-c1ccccc1OC2	nt	?	nt	nt	i	nt
O=C(CC(c1ccccc1)c1ccccc1)OCn1nnc2ccccc2c1=O	-1.0%	i	4.9%	10.6%	i	4.5%
SMILES	SW480 rereplic	KB-V1 cytotox	MCF10A rerep	HT1080 IDH1KD tx	KB-3-1 cytotox	HT1080-NT tox
OCCC1CN(Cc2nc(-c3ccc(F)cc3)cs2)CCN1CCc1ccccc1 (centres undefined)	18.4%	i	-4.6%	-16.5%	i	-7.6%
CCN(CC)S(=O)(=O)c1cccc(C(=O)N/N=C/c2ccc(O)c(O)c2O)c1	-9.1%	i	3.1%	?	i	?
Cc1cc(/C=C2\SC(=S)NC2=O)c(C)n1C1CC1	0.7%	?	9.0%	25.1%	i	-0.5%
CCn1nc(C(=O)Nc2nc(-c3ccccn3)cs2)c2ccccc2c1=O	-1.0%	i	9.8%	-22.8%	i	0.3%
COc1ccc(NC(=O)CCCCCN2C(=O)CCC2=O)cc1Cl	-2.3%	?	6.8%	1.0%	i	11.0%
CC1CCN(C(=O)CNC(=O)c2ccc(Cl)cc2Cl)CC1	2.0%	i	-0.5%	2.1%	i	11.7%
C/C(CC1CC(C)(C)OC1=O)=N\NC(N)=S (centres undefined)	0.8%	i	-21.4%	7.9%	i	2.5%
Cc1ccccc1OCC(=O)Nc1ccc(C)c(S(=O)(=O)N2CCCCCC2)c1	-4.5%	11.6µM*	15.8%	2.9%	i	0.8%
CN(C)S(=O)(=O)c1ccc(C(=O)NCc2cccs2)cc1	-19.3%	i	9.1%	1.2%	i	5.9%
CCCCn1c(=O)nc2n(-c3ccc(C)cc3)c3ccccc3cc-2c1=O	-4.7%	?	1.3%	4.1%	i	5.7%
O=C(CN1C(=O)CC(c2ccco2)Sc2ccccc21)Nc1ccc2c(c1)OCCO2 (centres undefined)	0.4%	i	0.7%	-21.2%	i	0.7%
O=C(CSc1ccc2c(c1)OCCO2)Nc1ncc(Cl)cc1Cl	-7.4%	20.6µM*	-1.3%	-9.5%	i	1.9%
CN1N/C(=C\c2ccccc2)N=C2C(=O)N(C)C(=O)N=C21	nt	i	nt	nt	i	nt
COc1ccc(C#Cc2c(C=O)n(C)c3ccccc23)cc1	20.6µM*	i	?	-10.6%	?	-21.2%

Screens deposited in PubChem by National Center for Advancing Translational Sciences (NCATS).
